# Reference: PubChem BioAssay AID2549 (National Center for Advancing Translational Sciences (NCATS), 2010)
# Values joined by “and” are separate entries in the source; they are usually repeats but may differ in a detail not shown here. Equal values may be shown once. Hit rate of the full screen: of about 240,000 compounds, about 1,300 (0.54%) were called active. Entries that show only a call come without a potency. Not shown: some 1% with an inconclusive outcome. Calls come from the whole dose curve; as a rule, active = well fitted inhibition curve with a large enough effect; inconclusive = small, poorly fitted or top-dose-only effect; inactive = flat fitted curve, though single readings scatter. The full list was thinned out, with actives kept by preference. The source holds several records for some structures; these can differ, active in one and inactive in another.
# Target: ATP-dependent DNA helicase Q1 (Homo sapiens) (UniProt P46063)
# Experiment: qHTS Assay for Inhibitors of RecQ-Like Dna Helicase 1 (RECQ1); note: nearly all actives have a fitted effect of over 30% in size
# Conditions: RECQ1 DNA unwinding, red fluorescence kinetic read; series mostly up to 57.3 µM
# Summary of the method: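 RECQ1T1 50 nM; forked duplex (20 bp + 30-nt ss tails) 200 nM, ATP 2 mM final; pH 8.0, 2 mM MgCl2, 2.5 ug/ml poly(dI-dC); 15 min compound preincubation; discontinuous kinetic read over 2 h at RT.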
# Potency is the fitted concentration of half-maximal effect.
# ATP-dependent DNA helicase Q1 (Homo sapiens), sequence (P46063 whole entry, looked up): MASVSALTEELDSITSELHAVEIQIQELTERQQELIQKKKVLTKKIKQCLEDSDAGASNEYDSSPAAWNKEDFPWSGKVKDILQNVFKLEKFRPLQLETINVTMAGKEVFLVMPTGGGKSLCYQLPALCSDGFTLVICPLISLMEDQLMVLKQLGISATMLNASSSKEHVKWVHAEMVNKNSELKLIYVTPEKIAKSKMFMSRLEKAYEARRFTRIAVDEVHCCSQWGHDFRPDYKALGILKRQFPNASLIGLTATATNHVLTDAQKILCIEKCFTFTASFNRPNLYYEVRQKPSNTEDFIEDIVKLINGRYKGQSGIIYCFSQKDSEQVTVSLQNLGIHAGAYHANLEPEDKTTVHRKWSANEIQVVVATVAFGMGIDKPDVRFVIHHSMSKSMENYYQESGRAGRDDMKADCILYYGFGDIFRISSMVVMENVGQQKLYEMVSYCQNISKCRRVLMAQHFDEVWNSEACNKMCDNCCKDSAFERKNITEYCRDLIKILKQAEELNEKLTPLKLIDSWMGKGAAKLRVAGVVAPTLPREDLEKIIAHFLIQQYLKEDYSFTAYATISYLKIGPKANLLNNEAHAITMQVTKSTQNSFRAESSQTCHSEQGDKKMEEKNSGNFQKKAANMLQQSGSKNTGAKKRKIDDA
row,Compound,Potency
1,O=[N+]([O-])c1cccc(Nc2c3ccccc3nc3ccccc23)c1,inactive
2,C=C1CCN(C(CC(C)C)C(=O)NCc2cc(OC)c(OC)c(OC)c2)S(=O)(=O)c2ccccc21 (stereo unspecified),inactive
3,COc1ccc(CCNC(=O)CSc2nnc(CNC(=O)c3cccs3)o2)cc1OC,inactive
4,O=P(O)(O)C(O)c1ccc2ccccc2c1 (stereo unspecified),inactive
5,CCCCCC(O)c1cccc(OCc2ccc3ccccc3n2)c1 (stereo unspecified),inactive and 28.2 µM (active)
6,CNC(=O)[C@]1(C(F)(F)F)C[C@H](CCc2ccccc2)CCCO1,inactive
7,COc1ccc(CC(N)C(=O)NC2C(O)[C@H](n3cnc4c(N(C)C)ncnc43)O[C@@H]2CO)cc1 (stereo partly specified),inactive
8,CCOC(=O)c1ccc[n+](CC(=O)Nc2ccccc2OC(F)F)c1,inactive
9,CCCn1c(C(O)c2ccc(OCC)cc2)nc2ccccc21 (stereo unspecified),inactive
10,O=C1C2C(c3ccccc3)CC=CC2C(c2ccoc2)N1Cc1ccccc1 (stereo unspecified),inactive
11,O=C(CCCN1C(=O)/C(=C/c2ccco2)SC1=S)Nc1ccccc1,inactive
12,O=C(COC(=O)C12CC3CC(CC(C3)C1)C2)NCc1ccco1,inactive
13,CCOC(=O)COc1cc(O)c2c(=O)cc(-c3ccccc3)oc2c1,inactive
14,Cc1ccc(C)c(CSc2nc(-c3ccco3)nc3c2c(=O)n(C)c(=O)n3C)c1,inactive
15,COc1ccc(Br)cc1C1C2C=CCC(C)C2C(=O)N1Cc1ccccc1 (stereo unspecified),inactive
16,CCC(C)(C)NC(=O)c1cc([N+](=O)[O-])ccc1N1CCCCC1,inactive
17,CCC(C)[C@@H](N)C(=O)O (stereo partly specified),inactive
18,O=C(N/N=C/C=C/c1ccco1)c1cccs1,35.5 µM (active)
19,Cc1ccc(S(=O)(=O)N2CCC(=O)N([C@H](COCc3ccccc3)Cc3ccccc3)CC2)cc1,inactive
20,Cc1ccc(C)n1C(Cc1ccccc1)C(=O)O (stereo unspecified),12.6 µM (active)
21,Nc1ccc2nc3c(=O)[nH]c(=S)[nH]c3nc2c1,7.94 µM (active)
22,CS(=O)(=O)c1ccc2c(c1)SC1=NC(=O)/C(=C/c3ccco3)C(=N)N12,28.2 µM (active)
23,O=C(NCc1ccccc1)C1=C[C@H](C2CC2)C[C@H](OCc2ccc(CO)cc2)O1,inactive
24,O=C(NCc1ccccn1)[C@]1(C(F)(F)F)C[C@H](CCc2ccccc2)CCCO1,inactive

row,Compound,Potency
1,CCN(CC)/[N+]([O-])=N/Oc1cc(O/[N+]([O-])=N/N2CCCC2CO)c([N+](=O)[O-])cc1[N+](=O)[O-] (stereo unspecified),inactive
2,CCOC(=O)C(C)Sc1nnc(CSc2nc3nc(C)cc(C)n3n2)o1 (stereo unspecified),inactive
3,COc1ccc(C2/C=C\CN(C(=O)c3ccc(C)cc3)C(Cc3ccccc3)C(=O)N2Cc2ccc(F)cc2)cc1 (stereo unspecified),inactive
4,O=c1cc(-c2ccc(O)c(O)c2)oc2cccc(O)c12,25.1 µM (active)
5,CCN1C(=O)c2cccc3c(N)ccc1c23,inactive
6,CC(C)(C)[C@H]1C=C(C(=O)NCc2ccccc2)O[C@@H](OCc2ccc(CO)cc2)C1,inactive
7,CO[C@@]12[C@@H](COC(N)=O)C3=C(C(=O)C(C)=C(N)C3=O)N1C[C@@H]1N[C@@H]12,inactive
8,COC(=O)c1ccc(S(=O)(=O)N2CCC(c3nc4ccccc4o3)CC2)cc1,inactive
9,Cc1cccn2c(=O)c(/C=C3\SC(=S)N(CC(C)C)C3=O)c(NCCCOC(C)C)nc12,inactive
10,Cc1ccc(NC(=O)CC2S/C(=N/N=C3\CCCc4ccccc43)NC2=O)cc1 (stereo unspecified),25.1 µM (active)
11,Cc1ccc(Nc2c3c(nc4ccccc24)CCC3)cc1,inactive
12,COc1ccc(C(CCN2CCOCC2)c2c(OC)cc(OC)c3c2OC(=O)CC3c2ccc(OC)cc2)cc1 (stereo unspecified),inactive
13,NC(=O)c1sc(-c2ccsc2)cc1N,inactive
14,COc1cc(OC)c2c(C)cc(=O)oc2c1C(CCN1CCCCC1)c1ccc(N(C)C)cc1 (stereo unspecified),inactive
15,COc1ccc(Cl)cc1C(=O)NNC(=S)NC1CCCC1,inactive
16,O=C(CCC(=O)c1cccs1)NCc1ccccc1,inactive
17,O=C(CSc1ccc(-c2ccco2)nn1)NCc1ccc2c(c1)OCO2,28.2 µM (active)
18,O=C(N/N=C/c1c(Cl)[nH]c2ccccc12)c1sc2ccccc2c1Cl,inactive
19,CC(C)c1cnc(NC(=O)Cc2ccccc2)s1,inactive
20,CC(=O)Nc1ccc(/C=N/NC(=O)c2cccs2)cc1,inactive
21,C=C1CCN(C(CC(C)C)C(=O)N2CCOCC2)S(=O)(=O)c2ccccc21 (stereo unspecified),inactive
22,COc1ccc(CCCOC(Cn2ccnc2)c2ccc(OC)cc2)cc1 (stereo unspecified),inactive
23,Cc1ccc(NC(=O)CSc2nc(CSc3ccc(C)cc3)cc(=O)[nH]2)cc1,inactive
24,c1ccc(CSc2nnc(-c3ccco3)c(-c3ccco3)n2)cc1,11.2 µM (active)

row,Compound,Potency
1,O=c1cc(CCl)nc2scc(-c3ccccc3)n12,inactive
2,NCCCCC(N)C(=O)O (stereo unspecified),inactive
3,O=C(N/N=C/c1sc(N2CCCCC2)nc1-c1cccs1)c1cccnc1,10 µM (active)
4,CCOC(=O)CC1C(=O)NCCN1c1nc2c(C)cccn2c(=O)c1/C=C1\SC(=S)N(C(C)CC)C1=O (stereo unspecified),35.5 µM (active)
5,CNc1nnc(-c2ccco2)s1,inactive
6,CCOC(=O)CC1C(=O)NCCN1C(=O)COc1ccc(Br)cc1C (stereo unspecified),inactive
7,Cc1cc(=O)[nH]c(S)c1C#N,22.4 µM (active)
8,COc1ccc2c(=O)cc(-c3ccccc3)oc2c1O,inactive
9,CCCN1CCC(=O)N(C(CSc2ccc(OC)cc2)Cc2ccccc2)CC1 (stereo unspecified),inactive
10,CCOCCOC(=O)C(C)Oc1ccc(Oc2ncc(C(F)(F)F)cc2Cl)cc1 (stereo unspecified),inactive
11,Cc1cccc(NC(=O)CN2C(=O)c3ccccc3C2=O)c1C,inactive
12,O=S(O)S(=O)(=O)O,inactive
13,C=CCNC(=S)NNC(=O)c1cc(Cl)ccc1OC,inactive
14,H-EHIPA-OH,inactive
15,O=c1c(O)c(Br)ccc2c(Br)c(O)c(O)c(O)c12,3.16 µM (active)
16,COC(=O)c1ccc([C@@H](O)[C@H](C)C(=O)CC(=O)OC(C)(C)C)cc1,inactive
17,CSc1ccccc1N1CCN(CCCCCC(=O)NC2CCCc3ccccc32)CC1 (stereo unspecified),inactive
18,O=C(O)c1cccc(N2C(=O)Nc3ccccc3N2O)c1,inactive
19,c1ccc(C2CNCc3c2ccc2ccccc32)cc1 (stereo unspecified),inactive
20,CCCCc1nn(-c2ccccc2C(F)(F)F)c(=O)n1Cc1ccc(-c2ccccc2S(=O)(=O)NC(=O)c2sccc2C)cc1,inactive
21,COc1ccc(CN2CCC(=O)c3ccccc3S2(=O)=O)cc1,inactive
22,c1ccc(CN2CCC(N=C3NN=C(c4ccc5c(c4)OCCO5)CS3)CC2)cc1,inactive
23,CCOc1ccccc1/C=c1\sc2nc(-c3ccco3)nn2c1=O,inactive
